The values below come from PMC7862700, “An all-to-all approach to the identification of sequence-specific readers for epigenetic DNA modifications on cytosine”.

Common to all, as to assay: DAPPL (digital affinity profiling via proximity ligation, sequencing); 10 mM Tris-HCl pH 7.5, 50 mM NaCl, 1 mM DTT, 4% glycerol, room temperature, 30 min; GST-TFs on glutathione beads, 16-mer random dsDNA library, 0.1% formaldehyde crosslink after washing; high values mean tight binding
Common to all, as to details: protein: recombinant; tags: N-terminal GST; dsDNA, one strand shown

In one experiment the target is T1, FLI1 (Homo sapiens, UniProt Q01543 1-452).
T1 sequence: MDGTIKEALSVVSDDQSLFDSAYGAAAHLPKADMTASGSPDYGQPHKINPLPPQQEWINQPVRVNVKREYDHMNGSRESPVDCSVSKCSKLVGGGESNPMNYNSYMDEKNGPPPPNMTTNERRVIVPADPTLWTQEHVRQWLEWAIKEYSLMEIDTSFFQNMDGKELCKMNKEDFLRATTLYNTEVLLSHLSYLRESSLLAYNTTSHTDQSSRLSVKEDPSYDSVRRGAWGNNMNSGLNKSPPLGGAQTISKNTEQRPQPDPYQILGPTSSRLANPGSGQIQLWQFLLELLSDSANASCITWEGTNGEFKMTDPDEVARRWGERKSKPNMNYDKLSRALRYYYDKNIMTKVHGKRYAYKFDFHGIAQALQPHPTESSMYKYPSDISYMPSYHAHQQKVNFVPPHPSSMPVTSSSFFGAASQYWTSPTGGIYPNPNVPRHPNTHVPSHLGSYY
A digest of the protocol:
(§1)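 Each value of binding signal is a hexamer's read frequency for a factor divided by the same hexamer's frequency in the tag-only sample. Barcoded, bead-captured GST fusions of human transcription factors made in yeast were pooled with that sample and incubated with 200 nmole of a random double-stranded 16-mer DNA library in Tris/NaCl/DTT/glycerol buffer at room temperature for 30 min. Washing, 0.1% formaldehyde crosslinking, proximity ligation, PCR and Illumina NextSeq500 sequencing followed.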

Another experiment addresses T2, ELK1 (Homo sapiens, UniProt P19419 1-428).
T2 sequence: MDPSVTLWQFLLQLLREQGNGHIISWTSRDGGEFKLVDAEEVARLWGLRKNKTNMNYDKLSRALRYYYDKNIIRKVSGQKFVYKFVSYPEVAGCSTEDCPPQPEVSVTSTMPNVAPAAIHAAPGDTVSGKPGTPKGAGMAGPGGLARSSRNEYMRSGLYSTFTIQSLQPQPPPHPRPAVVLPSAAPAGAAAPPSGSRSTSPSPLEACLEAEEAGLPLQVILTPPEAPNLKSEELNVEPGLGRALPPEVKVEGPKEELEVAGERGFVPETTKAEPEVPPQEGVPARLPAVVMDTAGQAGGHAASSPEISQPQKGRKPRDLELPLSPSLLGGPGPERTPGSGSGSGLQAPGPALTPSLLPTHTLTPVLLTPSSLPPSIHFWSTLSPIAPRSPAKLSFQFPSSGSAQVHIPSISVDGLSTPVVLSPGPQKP
A digest of the protocol: as §1

The target in another experiment is T3, EHF (Homo sapiens, UniProt Q9NZC4 1-300).
T3 sequence: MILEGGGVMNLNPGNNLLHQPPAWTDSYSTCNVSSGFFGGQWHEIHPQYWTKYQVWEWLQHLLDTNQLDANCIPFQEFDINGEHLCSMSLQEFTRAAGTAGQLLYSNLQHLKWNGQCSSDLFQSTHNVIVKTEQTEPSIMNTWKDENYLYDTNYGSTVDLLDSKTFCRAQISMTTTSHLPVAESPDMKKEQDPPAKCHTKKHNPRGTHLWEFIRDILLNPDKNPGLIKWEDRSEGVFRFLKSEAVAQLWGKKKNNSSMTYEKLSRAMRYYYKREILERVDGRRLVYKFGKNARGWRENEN
A digest of the protocol:
as §1

A further experiment deals with T4, ELK3 (Homo sapiens, UniProt P41970 1-407).
T4 sequence: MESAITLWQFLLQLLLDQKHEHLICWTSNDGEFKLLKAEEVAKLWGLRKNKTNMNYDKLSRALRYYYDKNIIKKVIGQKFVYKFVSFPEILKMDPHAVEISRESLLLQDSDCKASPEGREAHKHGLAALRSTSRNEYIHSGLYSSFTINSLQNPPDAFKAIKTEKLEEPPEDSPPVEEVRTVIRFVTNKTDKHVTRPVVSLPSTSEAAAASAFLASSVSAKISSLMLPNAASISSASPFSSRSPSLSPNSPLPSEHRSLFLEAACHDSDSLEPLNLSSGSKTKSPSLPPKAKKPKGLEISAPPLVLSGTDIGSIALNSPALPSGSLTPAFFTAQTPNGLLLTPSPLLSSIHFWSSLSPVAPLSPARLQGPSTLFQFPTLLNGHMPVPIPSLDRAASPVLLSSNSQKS
A digest of the protocol:
as §1

The target in another experiment is T5, ELK4 (Homo sapiens, UniProt P28324-2 1-405).
T5 sequence: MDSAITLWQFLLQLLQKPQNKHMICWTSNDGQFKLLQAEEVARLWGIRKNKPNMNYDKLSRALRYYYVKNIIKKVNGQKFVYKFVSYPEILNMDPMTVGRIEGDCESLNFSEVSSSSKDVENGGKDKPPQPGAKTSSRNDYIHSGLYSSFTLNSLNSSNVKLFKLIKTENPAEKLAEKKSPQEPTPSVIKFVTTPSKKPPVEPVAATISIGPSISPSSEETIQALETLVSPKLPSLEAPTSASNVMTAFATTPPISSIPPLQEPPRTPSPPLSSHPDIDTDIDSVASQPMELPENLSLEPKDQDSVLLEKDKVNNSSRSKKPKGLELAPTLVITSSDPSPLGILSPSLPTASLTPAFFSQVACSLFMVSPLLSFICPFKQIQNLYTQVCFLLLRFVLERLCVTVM
The procedure, abridged: as §1

A further experiment addresses T6, ETS2 (Homo sapiens, UniProt P15036 1-469).
T6 sequence: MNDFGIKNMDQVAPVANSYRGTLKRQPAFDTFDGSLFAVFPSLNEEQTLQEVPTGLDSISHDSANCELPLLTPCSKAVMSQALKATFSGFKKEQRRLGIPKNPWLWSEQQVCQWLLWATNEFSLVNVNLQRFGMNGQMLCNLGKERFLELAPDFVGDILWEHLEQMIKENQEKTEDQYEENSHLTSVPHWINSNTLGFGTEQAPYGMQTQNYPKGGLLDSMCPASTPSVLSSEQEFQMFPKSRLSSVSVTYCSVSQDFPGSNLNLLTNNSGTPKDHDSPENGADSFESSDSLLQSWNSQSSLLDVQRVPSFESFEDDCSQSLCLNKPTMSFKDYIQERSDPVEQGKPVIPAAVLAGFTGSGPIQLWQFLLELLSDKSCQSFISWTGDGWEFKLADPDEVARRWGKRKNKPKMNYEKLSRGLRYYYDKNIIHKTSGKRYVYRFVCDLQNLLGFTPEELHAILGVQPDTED
A digest of the protocol:
as §1

In a further experiment the target is T7, GABPA (Homo sapiens, UniProt Q06546 1-454).
T7 sequence: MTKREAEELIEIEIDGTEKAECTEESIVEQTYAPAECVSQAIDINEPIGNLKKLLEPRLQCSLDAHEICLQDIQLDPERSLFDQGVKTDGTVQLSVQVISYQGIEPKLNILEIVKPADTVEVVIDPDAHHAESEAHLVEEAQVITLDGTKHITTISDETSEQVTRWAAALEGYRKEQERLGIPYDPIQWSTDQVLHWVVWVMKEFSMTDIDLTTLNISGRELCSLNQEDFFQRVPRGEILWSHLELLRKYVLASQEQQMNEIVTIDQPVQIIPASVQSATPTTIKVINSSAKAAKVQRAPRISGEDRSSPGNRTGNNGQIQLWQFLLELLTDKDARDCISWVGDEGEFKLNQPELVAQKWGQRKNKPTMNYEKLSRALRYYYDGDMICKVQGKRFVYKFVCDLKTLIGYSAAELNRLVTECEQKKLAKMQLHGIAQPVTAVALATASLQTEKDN
The procedure, abridged: as §1

For a further experiment, the target named is SPIB (Homo sapiens, UniProt Q01892 1-262). The procedure, abridged:
as §1

A further experiment has as its target T8, ETV3 (Homo sapiens, UniProt P41162-2 1-143).
T8 sequence: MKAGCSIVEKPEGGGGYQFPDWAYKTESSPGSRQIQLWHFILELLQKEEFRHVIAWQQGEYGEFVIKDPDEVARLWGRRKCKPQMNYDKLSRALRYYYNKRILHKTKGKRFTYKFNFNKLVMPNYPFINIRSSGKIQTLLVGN
A digest of the protocol:
as §1

The next experiment addresses ELF1 (Homo sapiens, UniProt P32519 1-619). A digest of the protocol: as §1
The next experiment concerns the target T9, ETV2 (Homo sapiens, UniProt O00321 1-342).
T9 sequence: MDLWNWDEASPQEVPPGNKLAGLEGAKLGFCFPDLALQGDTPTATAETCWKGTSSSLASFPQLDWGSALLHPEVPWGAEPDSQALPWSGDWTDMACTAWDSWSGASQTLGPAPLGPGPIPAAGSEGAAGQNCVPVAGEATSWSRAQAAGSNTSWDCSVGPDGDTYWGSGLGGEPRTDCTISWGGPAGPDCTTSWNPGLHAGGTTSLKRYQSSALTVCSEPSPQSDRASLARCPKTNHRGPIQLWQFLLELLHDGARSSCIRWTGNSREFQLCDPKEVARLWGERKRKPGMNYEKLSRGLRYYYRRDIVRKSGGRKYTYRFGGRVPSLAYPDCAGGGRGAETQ
The procedure, abridged: as §1

A further experiment concerns the target ETV1 (Homo sapiens, UniProt P50549 1-477). A digest of the protocol: as §1
The target in the next experiment is T10, ERF (Homo sapiens, UniProt P50548 1-548).
T10 sequence: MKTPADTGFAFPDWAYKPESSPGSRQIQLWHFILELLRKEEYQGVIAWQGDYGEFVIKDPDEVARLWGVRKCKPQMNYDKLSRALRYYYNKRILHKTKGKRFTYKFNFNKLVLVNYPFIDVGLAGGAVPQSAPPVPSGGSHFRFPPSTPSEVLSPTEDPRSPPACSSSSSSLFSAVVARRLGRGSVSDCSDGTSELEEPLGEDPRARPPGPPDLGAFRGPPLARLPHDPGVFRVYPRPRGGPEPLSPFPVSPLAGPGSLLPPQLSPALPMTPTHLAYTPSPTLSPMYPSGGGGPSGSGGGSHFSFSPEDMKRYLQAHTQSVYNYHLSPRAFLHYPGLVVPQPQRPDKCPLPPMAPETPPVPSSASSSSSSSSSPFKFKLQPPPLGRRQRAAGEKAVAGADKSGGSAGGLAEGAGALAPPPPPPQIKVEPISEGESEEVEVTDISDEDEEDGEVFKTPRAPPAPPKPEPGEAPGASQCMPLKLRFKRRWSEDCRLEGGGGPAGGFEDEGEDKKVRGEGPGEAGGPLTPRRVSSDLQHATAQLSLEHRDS
The procedure, abridged:
as §1

The target in a further experiment is T11, ETV3L (Homo sapiens, UniProt Q6ZN32 1-361).
T11 sequence: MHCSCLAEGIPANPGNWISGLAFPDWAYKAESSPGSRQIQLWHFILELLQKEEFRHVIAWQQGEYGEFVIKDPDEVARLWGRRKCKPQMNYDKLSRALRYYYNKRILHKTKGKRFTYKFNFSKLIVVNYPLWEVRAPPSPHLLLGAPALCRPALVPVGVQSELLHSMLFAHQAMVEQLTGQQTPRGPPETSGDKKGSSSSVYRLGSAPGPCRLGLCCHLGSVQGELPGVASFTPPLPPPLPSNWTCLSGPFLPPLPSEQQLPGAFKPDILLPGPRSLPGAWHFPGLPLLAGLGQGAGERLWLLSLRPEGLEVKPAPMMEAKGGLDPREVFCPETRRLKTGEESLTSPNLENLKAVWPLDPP
A digest of the protocol:
as §1

In a further experiment the target is ETV6 (Homo sapiens, UniProt P41212 1-452). A digest of the protocol: as §1
Sequence of ETV6 (P41212 whole entry): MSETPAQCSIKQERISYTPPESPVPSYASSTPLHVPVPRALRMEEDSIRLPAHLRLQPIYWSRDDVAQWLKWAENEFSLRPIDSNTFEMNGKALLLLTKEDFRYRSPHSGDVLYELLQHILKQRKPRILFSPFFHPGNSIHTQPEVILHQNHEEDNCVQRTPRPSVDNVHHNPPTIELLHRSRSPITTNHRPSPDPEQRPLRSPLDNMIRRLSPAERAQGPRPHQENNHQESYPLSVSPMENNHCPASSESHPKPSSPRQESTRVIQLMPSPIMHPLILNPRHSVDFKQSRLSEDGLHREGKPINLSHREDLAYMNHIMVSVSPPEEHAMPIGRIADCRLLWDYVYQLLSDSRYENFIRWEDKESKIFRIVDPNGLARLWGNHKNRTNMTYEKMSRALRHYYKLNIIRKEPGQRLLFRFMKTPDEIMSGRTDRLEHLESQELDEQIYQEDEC

Sequence of ELF1 (P32519 whole entry): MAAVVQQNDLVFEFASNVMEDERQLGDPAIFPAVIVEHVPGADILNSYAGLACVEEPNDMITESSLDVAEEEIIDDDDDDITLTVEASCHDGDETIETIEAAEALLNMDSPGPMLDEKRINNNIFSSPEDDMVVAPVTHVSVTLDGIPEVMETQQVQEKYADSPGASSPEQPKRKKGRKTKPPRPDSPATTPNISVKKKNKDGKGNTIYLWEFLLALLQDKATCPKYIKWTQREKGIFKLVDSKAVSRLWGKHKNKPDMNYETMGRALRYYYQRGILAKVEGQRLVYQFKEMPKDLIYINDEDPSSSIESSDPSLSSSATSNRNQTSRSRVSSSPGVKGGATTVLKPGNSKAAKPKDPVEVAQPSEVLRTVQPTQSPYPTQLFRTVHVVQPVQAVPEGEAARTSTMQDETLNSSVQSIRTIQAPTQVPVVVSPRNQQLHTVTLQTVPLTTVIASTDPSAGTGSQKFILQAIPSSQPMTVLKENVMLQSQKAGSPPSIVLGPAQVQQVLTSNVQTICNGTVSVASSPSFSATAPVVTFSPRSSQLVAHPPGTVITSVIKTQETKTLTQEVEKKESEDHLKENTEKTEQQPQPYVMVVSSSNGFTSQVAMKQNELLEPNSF
Sequence of SPIB (Q01892 whole entry): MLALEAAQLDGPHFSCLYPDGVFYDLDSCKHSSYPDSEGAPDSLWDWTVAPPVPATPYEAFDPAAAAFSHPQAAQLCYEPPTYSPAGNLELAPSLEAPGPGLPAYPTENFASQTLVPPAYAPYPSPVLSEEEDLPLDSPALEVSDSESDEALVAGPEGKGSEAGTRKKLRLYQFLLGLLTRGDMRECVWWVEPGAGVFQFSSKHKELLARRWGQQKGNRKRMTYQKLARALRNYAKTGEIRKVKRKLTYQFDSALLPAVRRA
Sequence of ETV1 (P50549 whole entry): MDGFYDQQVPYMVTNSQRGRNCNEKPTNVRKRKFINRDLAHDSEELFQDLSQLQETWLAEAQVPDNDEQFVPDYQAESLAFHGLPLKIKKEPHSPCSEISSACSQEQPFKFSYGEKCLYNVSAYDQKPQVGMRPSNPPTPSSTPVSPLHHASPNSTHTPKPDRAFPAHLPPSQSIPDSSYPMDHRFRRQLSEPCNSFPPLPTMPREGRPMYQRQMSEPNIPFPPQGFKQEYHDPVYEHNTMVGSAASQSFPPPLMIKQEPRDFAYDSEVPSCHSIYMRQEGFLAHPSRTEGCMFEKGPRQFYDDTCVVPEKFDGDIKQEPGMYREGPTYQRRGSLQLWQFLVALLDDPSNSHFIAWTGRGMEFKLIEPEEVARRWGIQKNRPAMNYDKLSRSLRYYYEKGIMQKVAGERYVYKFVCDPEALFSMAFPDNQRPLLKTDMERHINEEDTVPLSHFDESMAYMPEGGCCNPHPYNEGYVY

On to CATCAG, for which the binding signal in the experiment with FLI1 was 1 fold enrichment (6-mer frequency, TF over GST control); with ELK1 it was 1.04 fold enrichment (6-mer frequency, TF over GST control); with EHF, 1.03 fold enrichment (6-mer frequency, TF over GST control); in the experiment with ELK3, 1.06 fold enrichment (6-mer frequency, TF over GST control); with ELK4, 1.06 fold enrichment (6-mer frequency, TF over GST control); in the experiment with ETS2, 1 fold enrichment (6-mer frequency, TF over GST control).
In the case of GACTCA, the binding signal with FLI1 was 1.06 fold enrichment (6-mer frequency, TF over GST control); with GABPA, 1.02 fold enrichment (6-mer frequency, TF over GST control); with SPIB, 1.09 fold enrichment (6-mer frequency, TF over GST control); in the experiment with ELK3 it was 1.04 fold enrichment (6-mer frequency, TF over GST control).
In the case of GCCTGT, the binding signal was 1.02 fold enrichment (6-mer frequency, TF over GST control) with FLI1; 1.03 fold enrichment (6-mer frequency, TF over GST control) in the experiment with ELK3; 1.05 fold enrichment (6-mer frequency, TF over GST control) in the experiment with ELK4; 1.04 fold enrichment (6-mer frequency, TF over GST control) in the experiment with ETV3.
Regarding GTATGT, the binding signal in the experiment with FLI1 is 1.04 fold enrichment (6-mer frequency, TF over GST control); in the experiment with ELF1, 1.03 fold enrichment (6-mer frequency, TF over GST control); with ELK3, 1 fold enrichment (6-mer frequency, TF over GST control); with ETV2, 1.02 fold enrichment (6-mer frequency, TF over GST control).
In the case of GCATCT, the binding signal with FLI1 is 1.03 fold enrichment (6-mer frequency, TF over GST control); with ELK1, 1.02 fold enrichment (6-mer frequency, TF over GST control); with GABPA, 1.03 fold enrichment (6-mer frequency, TF over GST control); with ELF1, 1.02 fold enrichment (6-mer frequency, TF over GST control); with EHF, 1.06 fold enrichment (6-mer frequency, TF over GST control); in the experiment with SPIB, 1.02 fold enrichment (6-mer frequency, TF over GST control). In addition, the binding signal in the experiment with ETV2 was 1 fold enrichment (6-mer frequency, TF over GST control); in the experiment with ETV1, 1.09 fold enrichment (6-mer frequency, TF over GST control); with ERF, 1.04 fold enrichment (6-mer frequency, TF over GST control); in the experiment with ETV3L it was 1.05 fold enrichment (6-mer frequency, TF over GST control); with ETS2 it was 1.04 fold enrichment (6-mer frequency, TF over GST control); with ETV6, 1.01 fold enrichment (6-mer frequency, TF over GST control).
